Measurements published in PubChem BioAssay AID1159580 (chemical genetic matrix, 2015).
Several values for one entry are separate records, joined by “and”; a condition that tells them apart may be missing. Equal values may be shown once. Screen size: about 5,500 compounds; about 2,000 (36%) were called active. Roughly 18% stayed inconclusive and do not appear here. Rule as the data show it: active = normalized growth mostly below about 0.91 (no sharp cut-off); inconclusive = no clear call, values can overlap the other calls; inactive = mostly above about 0.92. The list shows a part of the results.

Test: chemical genetic growth profiling, strain panel (AID 1159580);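 also: tested at 20 µM; growth read once vehicle control cultures reached saturation at 30 °C; 1 = growth at the plate median or of vehicle wells; lower values mean less growth of the strain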
Settings: growth OD

Measured: normalized growth

CCOC(=O)C1=C(C)NC(C)=C(C(=O)OC)C1c1cccc([N+](=O)[O-])c1 (stereo unspecified)
inactive: S. cerevisiae deletion strains, locus YJL187C, strain SWE1, active compounds read low 1.01 | S. cerevisiae deletion strains, locus YJR043C, strain POL32, active compounds read low 1.01 | S. cerevisiae deletion strains, locus YJR075W, strain HOC1, active compounds read low 0.995 and 0.989 | S. cerevisiae deletion strains, locus YKL009W, strain mrt4, active compounds read low 1.01 | S. cerevisiae deletion strains, locus YKL068W, active compounds read low 0.996 | S. cerevisiae deletion strains, locus YKL085W, strain MDH1 (second series), active compounds read low 0.997 | S. cerevisiae deletion strains, locus YKL085W, strain MDH1, active compounds read low 0.997 | S. cerevisiae deletion strains, locus YKL160W, strain elf1, active compounds read low 1.01 | S. cerevisiae deletion strains, locus YKL190W, strain CNB1, active compounds read low 0.99 | S. cerevisiae deletion strains, locus YKR001C, strain vps1, active compounds read low 1 | S. cerevisiae deletion strains, locus YKR026C, strain gcn3, active compounds read low 0.999 | S. cerevisiae deletion strains, locus YKR091W, strain srl3, active compounds read low 1 | S. cerevisiae deletion strains, locus YLL001W, strain dnm1, active compounds read low 1.02 | S. cerevisiae deletion strains, locus YLL026W, active compounds read low 1 | S. cerevisiae deletion strains, locus YLL041C, strain sdh2, active compounds read low 1.02 | S. cerevisiae deletion strains, locus YLR027C, strain aat2, active compounds read low 1.01 | S. cerevisiae deletion strains, locus YLR039C, strain RIC1, active compounds read low 0.968 | S. cerevisiae deletion strains, locus YLR058C, strain SHM2, active compounds read low 0.999 | S. cerevisiae deletion strains, locus YLR102C, strain apc9, active compounds read low 1 | S. cerevisiae deletion strains, locus YLR221C, strain rsa3, active compounds read low 1.01 | S. cerevisiae deletion strains, locus YLR258W, strain gsy2, active compounds read low 1.01 | S. cerevisiae deletion strains, locus YLR262C, strain YPT6 (second series), active compounds read low 0.959 | S. cerevisiae deletion strains, locus YLR262C, strain YPT6, active compounds read low 0.946 | S. cerevisiae deletion strains, locus YLR268W, strain sec22, active compounds read low 0.984 | S. cerevisiae deletion strains, locus YLR320W, strain mms22, active compounds read low 1 | S. cerevisiae deletion strains, locus YLR330W, strain CHS5, active compounds read low 1.01 | S. cerevisiae deletion strains, locus YLR342W, strain FKS1 (second series), active compounds read low 1.01 | S. cerevisiae deletion strains, locus YLR342W, strain FKS1, active compounds read low 1.01 | S. cerevisiae deletion strains, locus YLR357W, strain rsc2, active compounds read low 1.02 | S. cerevisiae deletion strains, locus YLR370C, strain arc18, active compounds read low 1.01 | S. cerevisiae deletion strains, locus YLR371W, strain rom2, active compounds read low 1.01 | S. cerevisiae deletion strains, locus YLR384C, strain iki3, active compounds read low 0.998 | S. cerevisiae deletion strains, locus YLR418C, strain cdc73, active compounds read low 0.967 | S. cerevisiae deletion strains, locus YML016C, strain PPZ1, active compounds read low 1 | S. cerevisiae deletion strains, locus YML032C, strain rad52, active compounds read low 1.02 | S. cerevisiae deletion strains, locus YML120C, strain ndi1, active compounds read low 1.01 | S. cerevisiae deletion strains, locus YML124C, strain tub3, active compounds read low 1 | S. cerevisiae deletion strains, locus YMR058W, strain fet3, active compounds read low 1.02 | S. cerevisiae deletion strains, locus YMR078C, strain ctf18, active compounds read low 0.999 | S. cerevisiae deletion strains, locus YMR125W, strain sto1, active compounds read low 1.01 | S. cerevisiae deletion strains, locus YMR129W, active compounds read low 0.999 | S. cerevisiae deletion strains, locus YMR205C, strain PFK2, active compounds read low 0.991 | S. cerevisiae deletion strains, locus YMR223W, strain ubp8, active compounds read low 1.01 | S. cerevisiae deletion strains, locus YMR231W, strain pep5, active compounds read low 1.01 | S. cerevisiae deletion strains, locus YMR263W, strain SAP30, active compounds read low 1.01 and 0.981 | S. cerevisiae deletion strains, locus YMR307W, strain GAS1, active compounds read low 0.931 | S. cerevisiae deletion strains, locus YNL067W, strain RPL9B, active compounds read low 0.996 | S. cerevisiae deletion strains, locus YNL071W, strain lat1, active compounds read low 1.01 | S. cerevisiae deletion strains, locus YNL128W, strain TEP1, active compounds read low 0.994 and 1.01 | S. cerevisiae deletion strains, locus YNL153C, strain GIM3, active compounds read low 0.999 and 0.961 | S. cerevisiae deletion strains, locus YNL209W, strain ssb2, active compounds read low 1.01 | S. cerevisiae deletion strains, locus YNL224C, strain SQS1, active compounds read low 0.979 | S. cerevisiae deletion strains, locus YNL233W, strain BNI4, active compounds read low 0.995 | S. cerevisiae deletion strains, locus YNL248C, strain rpa49, active compounds read low 1.01 | S. cerevisiae deletion strains, locus YNL250W, strain rad50, active compounds read low 1.01 | S. cerevisiae deletion strains, locus YNL271C, strain bni1, active compounds read low 1.01 | S. cerevisiae deletion strains, locus YNL298W, strain CLA4, active compounds read low 1.02 | S. cerevisiae deletion strains, locus YNL307C, strain MCK1, active compounds read low 1.01 | S. cerevisiae deletion strains, locus YNL322C, strain KRE1 (second series), active compounds read low 1.01 | S. cerevisiae deletion strains, locus YNL322C, strain KRE1, active compounds read low 1 and 0.995 | S. cerevisiae deletion strains, locus YNR049C, strain mso1, active compounds read low 1.01 | S. cerevisiae deletion strains, locus YNR052C, strain pop2, active compounds read low 1.01 | S. cerevisiae deletion strains, locus YOL006C, strain TOP1, active compounds read low 1.01 | S. cerevisiae deletion strains, locus YOL012C, strain htz1 0.79 | S. cerevisiae deletion strains, locus YOL147C, strain pex11, active compounds read low 1.01 | S. cerevisiae deletion strains, locus YOR001W, strain rrp6, active compounds read low 1.03 | S. cerevisiae deletion strains, locus YOR061W, strain CKA2, active compounds read low 0.988 | S. cerevisiae deletion strains, locus YOR069W, strain VPS5, active compounds read low 0.997 | S. cerevisiae deletion strains, locus YOR070C, strain gyp1, active compounds read low 1.01 | S. cerevisiae deletion strains, locus YOR080W, strain dia2, active compounds read low 1.01 | S. cerevisiae deletion strains, locus YOR083W, strain WHI5, active compounds read low 1 | S. cerevisiae deletion strains, locus YOR106W, strain vam3, active compounds read low 1.01 | S. cerevisiae deletion strains, locus YOR136W, strain idh2, active compounds read low 1.02 | S. cerevisiae deletion strains, locus YOR144C, strain elg1, active compounds read low 1 | S. cerevisiae deletion strains, locus YOR184W, strain ser1, active compounds read low 1.01 | S. cerevisiae deletion strains, locus YOR265W, strain rbl2, active compounds read low 1 | S. cerevisiae deletion strains, locus YOR270C, strain vph1, active compounds read low 1.03 | S. cerevisiae deletion strains, locus YOR290C, strain snf2, active compounds read low 1.01 | S. cerevisiae deletion strains, locus YOR316C, strain cot1, active compounds read low 1 | S. cerevisiae deletion strains, locus YPL051W, strain arl3, active compounds read low 1 | S. cerevisiae deletion strains, locus YPL055C, strain LGE1, active compounds read low 0.95 and 1 | S. cerevisiae deletion strains, locus YPL078C, strain atp4, active compounds read low 1.03 | S. cerevisiae deletion strains, locus YPL106C, strain sse1, active compounds read low 1.04 | S. cerevisiae deletion strains, locus YPL240C, strain hsp82, active compounds read low 1.01 | S. cerevisiae deletion strains, locus YPL241C, strain CIN2, active compounds read low 0.977 | S. cerevisiae deletion strains, locus YPR119W, strain clb2, active compounds read low 1 | S. cerevisiae deletion strains, locus YPR141C, strain kar3, active compounds read low 1 | S. cerevisiae deletion strains, locus YPR163C, strain tif3, active compounds read low 1.01 | S. cerevisiae deletion strains, locus YPR167C, strain met16, active compounds read low 0.998 | S. cerevisiae deletion strains, strain wtn01, active compounds read low 0.987 | S. cerevisiae strains, strain wild type, active compounds read low 0.982
